# Compounds with a hit are over-represented: about 2.6% of the library has one in this group of screens.
# Cruzain inh Det: qHTS Assay for Promiscuous and Specific Inhibitors of Cruzain (with detergent); Potency, µM, for inactives: max response, negative = inhibition, most hits filed as inhibitors; Cruzipain (Trypanosoma cruzi), P25779; hit rate 0.43% among 200,000; AID 1478, 2009; purified cruzain, Z-FR-AMC fluorescence, 0.01% Triton;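 note: plate controls were neutral wells for no effect and buffer without enzyme for full effect; nearly all actives have a fitted effect of over 40% in size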
# Target sequence (P25779 123-467 limits assumed): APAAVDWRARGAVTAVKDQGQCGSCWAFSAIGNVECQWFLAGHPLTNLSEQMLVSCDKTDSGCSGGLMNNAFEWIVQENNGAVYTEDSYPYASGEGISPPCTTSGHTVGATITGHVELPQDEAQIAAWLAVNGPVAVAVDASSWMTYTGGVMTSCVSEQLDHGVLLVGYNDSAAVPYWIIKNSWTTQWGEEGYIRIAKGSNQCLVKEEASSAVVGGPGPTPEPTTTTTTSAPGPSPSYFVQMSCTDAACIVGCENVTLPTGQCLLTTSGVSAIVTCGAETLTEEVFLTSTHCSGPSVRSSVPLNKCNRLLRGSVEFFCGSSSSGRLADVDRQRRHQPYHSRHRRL
#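 In this qHTS format, compounds are incubated with 1.5 nM cruzain for 15 min at room temperature before 2 uM Z-FR-AMC is added. Release of AMC is followed at 360/450 nm, and progress is taken as the 60 s fluorescence difference.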
# Cruzain noTriton: qHTS Assay for Promiscuous and Specific Inhibitors of Cruzain (without detergent); Cruzipain (Trypanosoma cruzi), P25779; purified cruzain, Z-FR-AMC fluorescence, no detergent; Potency, µM, inactives show max response, negative = inhibition, hits mostly inhibitors; hit rate 2.3% among 200,000; AID 1476, 2009;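 note: plate controls were enzyme without inhibitor for no effect and buffer without enzyme for full effect; nearly all actives have a fitted effect of over 40% in size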
#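 Purified cruzain at 1.5 nM, pre-incubated 15 min with compound at room temperature in 100 mM sodium acetate pH 5.5, 5 mM DTT, 0.00005% Triton X-100. Reaction started with 2 uM Z-FR-AMC; AMC fluorescence increase over 60 s gives rate.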
# * = called active by the depositor; ? = inconclusive. Calls come from the whole dose curve; as a rule, active = well fitted curve in the direction sought with a large enough effect; inconclusive = small, poorly fitted or top-dose-only effect, or another doubt; inactive = no such curve, though single readings can be large; an effect the other way counts as inactive or inconclusive. Potency is the fitted concentration of half-maximal effect.
SMILES,Cruzain inh Det,Cruzain noTriton
C/C(CC(=O)Nc1cccc(Cl)c1)=N\NC(=O)Cc1ccc(Cl)cc1,-8%,0%
COc1ccc(C(=O)N/N=C/c2ccc(OC)c(CN3CCCc4ccccc43)c2)cc1,-7%,16µM*
CCOc1ccc(CCNC(=O)CCCn2nc(C)c3sc4ccccc4c3c2=O)cc1,-8%,?
O=C(c1cnccn1)N1CCC2(CC1)CN(c1ncccn1)C2,-1%,9%
COc1cc(/C=C/C(=O)c2ccc(NS(=O)(=O)c3ccc(C)cc3)cc2)ccc1OC(F)F,-2%,10µM*
CN(C)CCN1C(=O)CC[C@]2(C)C1=CC[C@@H]1[C@@H]2CC[C@]2(C)[C@H]1CC[C@]2(C)O,1%,-10%
COc1cc(Nc2nc(SCc3ccccc3F)nc3ccccc23)cc(OC)c1,1%,25%
CC(C1CCCC(=O)C1)[N+](=O)[O-] (stereo not drawn),2%,-5%
Cc1cccc(-n2nc(C(=O)Nc3ccccc3)n3c(=O)cc(-c4ccccc4)nc23)c1,-1%,7.9µM*
COc1ccc(-c2c(C#N)c(SCC(=O)Nc3ccccc3C)nc(C)c2C(=O)Nc2ccccc2)cc1OC,-8%,?
CCc1ccc(-n2nc(C)c3c(C(=O)Nc4cc(C)ccc4C)cc(C)nc32)cc1,0%,-2%
CC(=O)Nc1ccc(Cl)c(C(N)=O)c1,-1%,5%
COC(=O)Cn1c(=NC(=O)c2ccc(S(=O)(=O)N3CCc4ccccc4C3)cc2)sc2cc(OC)ccc21,-4%,6.3µM*
CCOc1ccccc1OCCCC(=O)OCC(=O)Nc1cccc(Cl)c1,-6%,1%
O=C1c2cccc(O)c2C(=O)c2c(O)cccc21,2%,-15%
COc1ccc(-c2ccc(-c3cc(=O)oc4cc(C)cc(C)c34)cc2)cc1,0%,?
Cc1sc2ncn(CC(=O)N3CCN(c4ccccc4)CC3)c(=O)c2c1S(=O)(=O)N1CCC(C)CC1,-4%,?
COc1ccccc1CCNC(=O)c1ccc(NC(=O)N2CC(C)Sc3ccccc32)cc1 (stereo not drawn),-4%,?
Cc1ccc(Oc2ccccc2/C=C2\SC(=O)N(C)C2=O)cc1,-3%,-18%
CCOC(=O)c1sc(NC(=O)/C=C/c2ccccc2)nc1C,-1%,25µM*
CCOC(=O)c1sc(NC(=O)c2ccncc2)c(C#N)c1C,-12%,-9%
c1ccc(Cn2nnc3c(Nc4ccc5c(c4)OCO5)nc(C4CC4)nc32)cc1,-2%,16µM*
COC(=O)c1sc(N2C(=O)c3oc4ccccc4c(=O)c3C2c2ccc(O)cc2)nc1C (stereo not drawn),5%,-13%
Fc1ccc(C2CC(c3ccco3)=NN2c2ccccc2)cc1 (stereo not drawn),-3%,?
CCOC(=O)c1c(NC(=O)c2cc(C(C)C)on2)sc(C)c1C,-2%,-11%
SMILES,Cruzain inh Det,Cruzain noTriton
COc1ccc(-c2nn(-c3ccccc3)cc2/C=N/n2cnnc2)cc1OC,-8%,?
Cc1nn(-c2ccccc2)c(Cl)c1/C=C1\SC(=S)N(C)C1=O,-5%,-16%
Cc1cccc(N=Nc2c(N)n[nH]c2-c2ccc(Cl)cc2)c1,-6%,25µM*
CN1C(=O)/C(=C\c2cc(N=Nc3ccccc3)ccc2O)SC1=S,-2%,25µM*
O=C(NC(Cc1ccccc1)c1nc2ccccc2[nH]1)c1ccc(Cl)c([N+](=O)[O-])c1 (stereo not drawn),-17%,-2%
O=C(NCCCN1CCN(c2ccccc2F)CC1)c1cc2c(s1)-c1ccccc1OC2,-22%,23%
COc1ccc(OC)c(CNC(=O)c2ccc3nc(C(C)C)oc3c2)c1,-2%,-1%
Cc1cccc(NC(=O)c2cc3c([nH]c4ccccc43)c(C)n2)c1C,0%,?
CCN(CC)c1ccc(-c2nn3c(-c4n[nH]c5c4CCC5)nnc3s2)cc1,-2%,0%
Cc1ccc(C(=O)OCC(=O)Nc2sc3c(c2C#N)CCC3)cc1,-1%,20µM*
Cc1ccc(CNc2ncnc3c2cnn3-c2ccccc2)cc1,5%,25µM*
COc1ccc(/C=C2/SC(=O)N(CC(O)Cn3c4ccccc4c4ccccc43)C2=O)cc1 (stereo not drawn),-5%,10µM*
O=C(NC1CCCC1)c1ccc(CSc2nc3ccncc3n2Cc2ccccc2F)cc1,-7%,3%
O=C(/C=C/c1cccs1)N1CCN(c2ccccc2F)CC1,-6%,-6%
O=C(CCC(=O)OCC(=O)c1ccc(-c2ccccc2)cc1)Nc1cccc(Cl)c1,2%,25µM*
c1ccsc1,0%,8%
CN(Cc1ccccc1)C(=O)C1CCC(CNS(=O)(=O)c2ccc3c(c2)CCCC(=O)N3)CC1 (stereo not drawn),1%,?
O=C(NCc1ccco1)c1ccc2c(c1)N(Cc1ccc(Cl)cc1)C(=O)c1ccccc1S2(=O)=O,-4%,25µM*
Cc1cccc(C(=O)Nc2sc3c(c2C(=O)NCc2ccco2)CCCC3)c1,3%,-9%
Cc1cc(C)n2nc(-c3ccc(F)cc3)nc2n1,7%,-6%
COc1ccc(COc2cc(-c3cccc(OC)c3)nc3ccc(N)cc23)cc1,0%,?
O=C(COC(=O)c1cccs1)Nc1ccccc1,2%,-1%
NC(=S)Nc1nc2ccccc2[nH]c1=O,7.9µM*,?
COc1ccc(N2CCN(C3C(=O)c4ccccc4N3C(C)=O)CC2)cc1 (stereo not drawn),1%,-4%
CCOC(=O)c1cc(-c2ccccc2)n(-c2cccc(C(=O)Nc3ccc(F)c(F)c3)c2)c1C,1%,20µM*
SMILES,Cruzain inh Det,Cruzain noTriton
O=C(NC(=S)Nc1nc2c(s1)CCCC2)c1ccc(C(=O)c2ccccc2)cc1,0%,25µM*
COc1ccc(-c2cc(C(=O)Oc3cccc(C)c3)c3cc(C)ccc3n2)cc1,-3%,1%
CC(C)CN1CCc2nc(N3CCN(C)CC3)ncc2C1,0%,-3%
Cc1nn(-c2ccc(N3CCCC3)nn2)c(C)c1CCC(=O)N1CCN(c2ccccc2)CC1,-1%,-15%
COC(=O)c1ccccc1NC(=S)N(Cc1ccc2c(c1)OCO2)Cc1cc2cc(OC)ccc2[nH]c1=O,-10%,10µM*
COc1ccc(OC)c(CNC(=O)c2ccc3c(c2)c(C)c(C)n3Cc2ccc(Cl)cc2)c1,2%,7.9µM*
CCCNc1oc(-c2cccc3ccccc23)nc1C#N,?,3.2µM*
COc1cc(/C=C2/N=C(C3CCCCC3)OC2=O)cc(OC)c1OC,2.5µM*,2.5µM*
COc1ccccc1C1C2=C(N=c3s/c(=C/c4cccc(OCC(=O)O)c4)c(=O)n31)c1ccccc1CC2 (stereo not drawn),28µM*,?
CN1CCN(c2ncc3nc(-c4cccc(C#N)c4)c(=O)n(C)c3n2)CC1,18µM*,?
COc1ccc(-c2nc3cc(NC(=O)Cc4ccc(Cl)cc4)ccc3o2)cc1OC,-2%,?
